# TrxR1 substrate – substrates of rat thioredoxin reductase 1. purified TrxR1 substrate turnover, NADPH consumption readout. Potency, µM (top dose mostly 114 µM), for inactives: top-dose activity change, negative = substrate turnover. O89049. 390,000 compounds, 0.01% hits; further: potency means the concentration at half of the fitted maximal effect; nearly all actives have a fitted effect of over 50% in size
#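 Rat TrxR1, dispensed at 90 nM, was prereduced with 400 uM NADPH (final) for 5 min at ~22 deg C, then incubated with compound 15 min before 400 uM selenite. A first-read NADPH fluorescence drop versus no-compound background flagged substrates.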
# Eya2 phos inh – Eya2 (human) phosphatase inhibition. Potency, µM (series often up to 76.9 µM), without a hit: at the top dose activity, negative = inhibition, actives largely listed as inhibitors. recombinant Eya2, OMFP fluorescence dephosphorylation (OMFP is methylfluorescein phosphate). AID 488837. 330,000 compounds, 0.006% hits. O00167; further: potency means the concentration at half of the fitted maximal effect
#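 Eya2 protein (added as 0.2 uM solution) was preincubated with compound for 10 min at ambient temperature in 50 mM HEPES pH 7.5, 50 mM NaCl, 5 uM MgCl2, 0.05% BSA, 1 mM DTT. OMFP (added at 50 uM) then reacted 10 min; fluorescence read at 485/525 nm.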
# GALK inhibitor – inhibitors of human galactokinase. Potency, µM (highest dose often 57.5 µM), for the others: at the top dose activity change, negative = inhibition, most hits filed as inhibitors. Purified GALK, Kinase-Glo residual ATP luminescence. 270,000 compounds, 0.007% hits; further: potency means the concentration at half of the fitted maximal effect
# Target sequence (P51570 whole entry, looked up): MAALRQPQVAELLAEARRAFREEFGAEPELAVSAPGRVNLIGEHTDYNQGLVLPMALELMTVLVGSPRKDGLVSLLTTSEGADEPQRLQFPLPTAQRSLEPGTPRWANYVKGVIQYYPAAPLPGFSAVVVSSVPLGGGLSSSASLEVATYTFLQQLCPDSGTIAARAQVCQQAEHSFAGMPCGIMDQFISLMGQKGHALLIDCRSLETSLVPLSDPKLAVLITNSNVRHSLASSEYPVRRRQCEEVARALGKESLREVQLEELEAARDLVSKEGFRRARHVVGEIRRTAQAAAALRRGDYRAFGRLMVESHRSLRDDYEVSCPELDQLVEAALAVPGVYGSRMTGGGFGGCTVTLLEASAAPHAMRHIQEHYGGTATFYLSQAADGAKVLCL
#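 Galactose (100 uM) and ATP (35 uM) were turned over by 5 nM GALK for 1 h at RT. Kinase-Glo Plus then converted the remaining ATP into a luminescent signal.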
# TrxR1 inh – blocks rat thioredoxin reductase 1; Potency, µM (series often up to 114 µM), inactives show at the highest dose activity change, negative = inhibition, hits mostly inhibitors; 390,000 compounds, 1% hits; recombinant rTrxR1, NADPH fluorescence consumption, selenite substrate; O89049; further: potency means the concentration at half of the fitted maximal effect; nearly all actives have a fitted effect of over 65% in size
#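 Rat TrxR1 (90 nM in the dispensed reagent) was pre-reduced with 400 uM NADPH for 5 min at room temperature, then incubated with compound for 15 min. After 400 uM selenite was added, NADPH fluorescence (Ex 340/Em 450 nm) was followed for 8 min.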
# Six1-Eya2 blk – Six1/Eya2 interaction inhibition | 360,000 compounds, 0.56% hits | activity change, % (test concentration not listed) | AlphaScreen GST-Six1/His-Eya2 binding, biochemical; active compounds read low | Q15475+O00167 | AID 651725; in the data active means activity change below about -65%; inconclusive means mostly about -30% to -63%
#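 Compounds are tested against tagged Six1 and Eya2 proteins bridged by glutathione donor and nickel acceptor beads; after a one-hour incubation at 37 °C without light, AlphaScreen emission is recorded.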
# CtBP-E1A inh – inhibitors of CtBP/E1A interaction; AlphaScreen GST-E1A/His-CtBP binding, 1536-well; active compounds read low; activity change, % (no concentration beside the values); 340,000 compounds, 0.49% hits; AID 651724; in the data active means activity change below about -65%; inconclusive means mostly about -30% to -63%
#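 In 5 uL wells, 23 nL compound meets equimolar GST-E1A and His-CtBP (5X stock 125 nM each) for 2 h, 37 °C. Beads (5X, 50 ug/mL) then 1 h, 37 °C, dark.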
# Numbers without * were called inactive; ? = inconclusive; nt = not tested or not shown; [ ] = remark or other dose. Hits are enriched below; roughly 1.5% of the tested compounds scored in any of these assays. Unless noted, the call rests on the fitted dose curve; in most records, active means well fitted curve in the direction sought with a large enough effect; inconclusive means small, poorly fitted or top-dose-only effect, or another doubt; inactive means no such curve, though single readings can be large; an effect the other way counts as inactive or inconclusive. On the % scale 0 is the no-effect control and ±100 the full control effect.
SMILES,TrxR1 substrate,Eya2 phos inh,GALK inhibitor,TrxR1 inh,Six1-Eya2 blk,CtBP-E1A inh
Cc1cc(C)c2cccnc2c1O,-1%,nt,nt,-4%,nt,nt
CCC[N+](C)(C)c1ccc(/C=C/c2ccncc2)cc1,-25%,nt,nt,?,nt,nt
CC(C)(C)n1ncc2c(=O)n(Cc3c(Cl)cccc3Cl)cnc21,-1%,nt,nt,6%,nt,nt
CCc1cccc(NC(=O)C2CCCN(c3ncnc4onc(-c5ccc(F)cc5)c34)C2)c1 (stereo not given),3%,nt,nt,23%,nt,nt
CC(C(=O)Nc1ccc(F)c(Cl)c1)N1Cc2ccccc2C1=O (stereo not given),-10%,nt,nt,-13%,nt,nt
CCOc1ccc2[nH]c(=O)c(CN(Cc3ccco3)Cc3nnnn3Cc3ccccc3)cc2c1,23%,-11%,0%,14µM*,-2,0
CCC(=O)c1ccc(OC(=O)c2cccs2)cc1,9%[57.1 µM],nt,nt,13%[57.1 µM],?,-6
Cc1cc(C)cc(OC(=O)c2cc(-c3ccc(Cl)cc3)on2)c1,2%,nt,nt,37%,nt,nt
COC(=O)c1cc(C)nc2c1c(=O)nc(SCc1cccc(C)c1)n2C1CC1,2%[57.1 µM],nt,nt,20%[57.1 µM],nt,nt
COc1ccc(CCNC(=O)C2CCC(CNS(=O)(=O)c3ccc(C)cc3)CC2)cc1OC (stereo not given),1%[57.1 µM],nt,nt,29%[57.1 µM],nt,nt
CC(=O)c1ccc(NC(=O)c2sc(-n3nc(C)c(Cc4ccccc4)c3C)nc2C)cc1,7%,nt,nt,26%,nt,nt
CC(=O)Nc1ccc2nc3c(=O)[nH]c(=O)[nH]c3nc2c1,13%,nt,nt,-4%,nt,nt
CN1CCc2cccc3c2[C@@H]1Cc1ccc(O)c(O)c1-3,11%,5%,6%,14µM*,-4,1
Cc1ccc(/C=C2\S/C(=N/S(=O)(=O)c3cccs3)NC2=O)cc1,5%,-2%,-20%,4%,-67*,nt
Cc1cc(C)c2c(n1)sc1c(O)cc(=O)[nH]c12,45%,8%,0%,-1%,-71*,-15
O=C1c2ccccc2NC(c2ccco2)N1O (stereo not given),-1%,7%,2%,40µM*,-3,-3
COc1ccc2ccc(O)c(CN(C)CC(=O)Nc3ccccc3C(F)(F)F)c2c1,-6%[57.1 µM],-2%,1%,8.9µM*,2,-2
CCCCCCCCCCCCCCCCOC(=O)N1CCN(/[N+]([O-])=N/Oc2ccc([N+](=O)[O-])cc2[N+](C)=O)CC1,12%[0.457 µM],nt,nt,-31%,nt,nt
CCc1nnc(NS(=O)(=O)c2ccc(NC(=S)NC(=O)c3cccnc3)cc2)s1,8%[57.1 µM],7%,3%,1%[57.1 µM],-1,-20
O=C(Oc1c(CN2CCOCC2)cc(Cl)c2cccnc12)c1ccccc1Br,8%,-13%,-1%,21%,-94*,-69*
O=C(NNC(=O)c1ccccn1)c1ccc(OC(F)F)cc1,4%,-39%,nt,13%,-84*,-78*
COC(=O)c1ccc(NC(=O)c2ccccc2OCC(=O)Nc2ccc(Br)cc2)cc1,9%,nt,nt,4%,nt,nt
CCOC(=O)c1c(SCCN2CCCC2)n(-c2ccccc2)c(=S)n(-c2ccccc2)c1=O,4%,nt,nt,32µM*,8,-5
Cc1ccc(-c2nnc3ccc(SCC(=O)c4ccccc4)nn23)cc1,-4%,nt,nt,-5%,nt,nt
CC(=O)Nc1ccc(Cl)cc1C(=O)c1ccc[nH]1,nt,nt,nt,nt,1,1
SMILES,TrxR1 substrate,Eya2 phos inh,GALK inhibitor,TrxR1 inh,Six1-Eya2 blk,CtBP-E1A inh
Cc1cc(N/N=C/c2ccc(O)cc2)nc(NS(=O)(=O)c2ccccc2)n1,-7%,5%,nt,-13%,-73*,?
OC1C(Br)=Cc2ccccc21 (stereo not given),9%[0.0914 µM],nt,nt,13%,nt,nt
COc1cc(CN2CCN(C(=O)CC(C)C)CC2)cc(OC)c1O,5%,16%,1%,7.9µM*,0,10
COc1cc(OC)c(OC)cc1/C=C/c1nc2cc3ccccc3cc2c(=O)n1-c1ccc(F)cc1F,-10%[57.1 µM],nt,nt,-1%[57.1 µM],nt,nt
COc1ccc(N2C(=O)CC(NCCNc3ccc([N+](=O)[O-])cn3)C2=O)cc1 (stereo not given),-6%,3%,1%,14µM*,2,-12
Cc1ccc(C=Nc2ccc(N(C)C)cc2)o1,-7%,-3%,15%,?,?,-68*
Cc1ccc(-c2nn(-c3ccccc3)cc2C2SCC(=O)N2Cc2ccccc2)o1 (stereo not given),14%,-34%,-1%,56µM*,-21,-16
COCc1cc(=O)[nH]c(SCCS(=O)(=O)c2ccc(Cl)cc2Cl)n1,6%,-5%,nt,1.3µM*,-3,4
O=C(NNC(=O)c1ccc(O)cc1O)c1ccc(-c2ccccc2)cc1,3%,-4%,-5%,14%,0,nt
COc1ccc(C(=O)c2ccc(Cl)cc2)c2ccccc12,-18%,6%,2%,14%[57.1 µM],36,13
COCCn1c(SCc2nc3sc(C(=O)OC)c(C)c3c(=O)[nH]2)nc2ccccc21,11%[57.1 µM],6%,-3%,19%[57.1 µM],3,1
CCc1ccc(NC(=O)CC(NCc2cccnc2)C(=O)O)cc1 (stereo not given),-1%,nt,nt,8%,nt,nt
CCn1c(SC(C)C(=O)Nc2ccc(C)cc2)nnc1-c1ccccc1 (stereo not given),15%,nt,nt,37%,nt,nt
O=C(/C=C/c1ccco1)NCC(=O)N/N=C/c1ccccc1[N+](=O)[O-],-4%,15%,-1%,45µM*,-2,nt
CCOC(=O)c1ccccc1NC(=O)NCc1cccn1Cc1ccc(F)cc1,4%,nt,nt,9%,nt,nt
COc1ccccc1C(=O)NCC(=O)N/N=C/c1cc(Br)ccc1OC(=O)/C=C\c1ccco1,-4%,1%,0%,?,-74*,nt
O=C(CCN1CCCC1Cc1ccccc1)c1ccc2c(c1)OCCO2 (stereo not given),3%,nt,-2%,0.32µM*,-6,-1
COc1cc(OC)c(NC(=O)c2nn(C)c3c2COc2ccccc2-3)cc1Cl,6%,nt,nt,16µM*,nt,nt
Cc1ccc(NC(=O)c2ccc(NC(=O)N3CCSc4ncccc43)cc2)cc1Cl,5%,nt,nt,16%,nt,nt
O=C(NCc1ccccc1Cl)c1ccc(Nc2nc3ccccc3n3nnnc23)cc1,27%,nt,nt,12%,nt,nt
COc1ccc(Nc2c(-c3ccc(C)o3)nc3cc(C)ccn23)cc1,41%,nt,nt,28%,nt,nt
O=C(O)c1cc(O)c2c(c1)[C@@H]([C@H]1c3cc(C(=O)O)cc(O)c3C(=O)c3c(O[C@@H]4O[C@H](CO)[C@@H](O)[C@H](O)[C@H]4O)cccc31)c1cccc(OC3O[C@H](CO)[C@@H](O)[C@H](O)[C@H]3O)c1C2=O (stereo not given in full),-3%,-33%,nt,5%,-82*,-29

# Bioassay records as filed in PubChem.
